Here are results for 23 sequences from the OligoGym collection.
Further: reference of the scale not given here.

In the first test the target is TBX10. The experiment in a line: pooled miR-30 sensor sort-seq; sequence = guide strand. To be noted: shRNA.
On to TTGGTGACGATCATCTCAGTGC, for which the sensor-assay potency score (higher = more potent) was -0.282.

ATACCTGTATCTCTTGTCGTCC: the sensor-assay potency score (higher = more potent) is -0.36. Same read-out and setting: for TGGAGGTGGAAGCTGAAGCTTT the value was -1.2. The same measure, in the same setting: as for TTCTGATAGGCTGTCACTGCTG, the figure is -0.605; as for TTGCTGGCGATTTTCAGCTGGG, -0.663. In turn, TATCTCTTGTCGTCCAGGGGGA yielded a sensor-assay potency score (higher = more potent) of -0.47.

With TTGTTGGGGTCTTTCTCCCTGT, the sensor-assay potency score (higher = more potent) was -0.814. TCACTCTGGACACACGTGGGTT returned a sensor-assay potency score (higher = more potent) of -1.06. TAGCGCTCACTGTCCTTGCGTG displayed a sensor-assay potency score (higher = more potent) of -0.517. On the same count and under the same terms, as for TTCATCTCCAGCTGAACTGTCA, the figure is -0.543; as for TCCAGCTGAACTGTCACTCTGG, -0.454. Same read-out and setting: for TATGGTGCTGGTCGGGTCCTTG the value was -1.11.

Another test concerns the target TBX15. The test is described as above. The note with it: shRNA.
TTGTACACAGACAAATTCTTGG yielded a sensor-assay potency score (higher = more potent) of -0.17.

For TTCAGTTCCAATATCATGGAAC, the sensor-assay potency score (higher = more potent) is -0.282.

Consider TTAATCTGGTAATCTGCTGATT, for which the sensor-assay potency score (higher = more potent) was -0.87. On the same count and under the same terms, as for TTTCGGTCAATTTTTAATCTGG, the figure is -0.172. TAGGCTTCCATCTTGCTGTTGC displayed a sensor-assay potency score (higher = more potent) of 0.42.

For TTGCTATGTAGTACTGCTGATG, the sensor-assay potency score (higher = more potent) was -1.07.

Consider TTTTAATCTGGTAATCTGCTGA, for which the sensor-assay potency score (higher = more potent) was determined as 0.443. Still for that read-out and setting: for TACACAGACAAATTCTTGGTGA the value was 0.47.

TGTCTTTCCACTCTCATCCATT gave a sensor-assay potency score (higher = more potent) of -1.03. The sequence TTGATCATCCAACTCATTGTTG had a sensor-assay potency score (higher = more potent) of -0.489. The sequence TTAGATTACACAGCTGGCTTTC had a sensor-assay potency score (higher = more potent) of -0.575.
